Source: PubChem BioAssay
KinaseGlo FLuc: counter-screen: inhibitors of Kinase-Glo firefly luciferase. Q27757. Kinase-Glo luciferase, ATP luminescence, 8 min. Potency, µM (titrated, usually from 38.3 µM), without a hit: at the highest dose activity change, negative = inhibition, usual class: inhibitors. 200,000 compounds, 0.28% hits. AID 1379; also: % is scaled to controls: 0 for no effect and ±100 for the full control effect; nearly all actives have a fitted effect of over 60% in size
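Compound is pinned into ATP-containing buffer (10 uM ATP, imidazole pH 7.2, 7 mM MgCl2). Kinase-Glo luciferase reagent is then added. Light output is recorded following an 8-min room-temperature incubation.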
FLuc modulator: firefly luciferase modulation, counter-screen for miR-21 project; purified FLuc, Km substrates, luminescence inhibition; 360,000 compounds, 6.9% hits; Potency, µM (doses to about 57.5 µM), inactives show at the top dose activity change, negative = inhibition, usual class: inhibitors; AID 588342;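 also: plate controls were vehicle for no effect and reference inhibitor for full effect; nearly all actives have a fitted effect of over 55% in size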
Target sequence (P08659 whole entry, looked up): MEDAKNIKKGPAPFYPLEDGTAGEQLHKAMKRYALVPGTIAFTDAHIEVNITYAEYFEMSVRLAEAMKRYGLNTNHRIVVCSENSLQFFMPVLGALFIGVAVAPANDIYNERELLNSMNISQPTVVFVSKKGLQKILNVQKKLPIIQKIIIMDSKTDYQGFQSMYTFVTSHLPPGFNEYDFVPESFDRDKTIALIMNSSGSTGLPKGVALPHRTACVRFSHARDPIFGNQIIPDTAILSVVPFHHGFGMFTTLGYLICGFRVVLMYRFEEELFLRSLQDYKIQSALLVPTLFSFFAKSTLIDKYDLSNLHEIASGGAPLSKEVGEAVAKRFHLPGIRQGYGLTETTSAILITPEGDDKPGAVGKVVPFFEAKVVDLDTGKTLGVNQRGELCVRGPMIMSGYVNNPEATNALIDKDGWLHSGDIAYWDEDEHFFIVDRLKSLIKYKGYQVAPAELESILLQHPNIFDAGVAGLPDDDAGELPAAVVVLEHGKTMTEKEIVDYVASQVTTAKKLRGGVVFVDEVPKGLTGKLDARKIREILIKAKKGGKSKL
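Purified P. pyralis luciferase, 10 nM final, with Km-level 10 uM D-luciferin and 10 uM ATP in 50 mM Tris acetate pH 7.5, 10 mM Mg acetate, 0.01% Tween-20, 0.05% BSA; 6-point qHTS titration about 60 µM downward; luminescence read.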
ELG1 genotox: inducers of genotoxicity in HEK293T ELG1-luciferase cells. HEK293T ELG1-luciferase reporter, luminescence, 16 h. Potency, µM (titrated, usually from 46 µM), for the others: at the top dose activity change, positive = activation, most hits filed as activators. 330,000 compounds, 1.3% hits. AID 504466; also: % of control where 0% means no effect; nearly all actives have a fitted effect of over 60% in size
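Genotoxic stress is detected as increased luminescence from luciferase-tagged ELG1 in HEK293T cells, measured with ONE-Glo after a 16 hr treatment at 37 °C.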
Rab9 prom act: activates the Rab9 promoter | Huh7 Rab9 promoter-luciferase reporter, luminescence, 24 h | AID 485297 | Potency, µM (highest dose often 9.22 µM), inactives show at the top dose activation, negative = inhibition, hits mostly activators | 320,000 compounds, 2.8% hits; also: % of control where 0% means no effect; nearly all actives have a fitted effect of over 60% in size
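Huh7 cells stably carrying Rab9 promoter–luciferase reporter, plated 1500 cells/well, compound added after 2 h and incubated 24 h at 37 °C; luciferase luminescence then read after 10 min with detection reagent.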
SMN2 splice up: increases expression of the SMN2 splice variant; HEK293 SMN2-luciferase splicing reporter, luminescence, 30-36 h; Potency, µM (titrated, usually from 46.1 µM), inactives show at the top dose activity change, positive = activation, most hits filed as activators; 210,000 compounds, 2.8% hits; also: % of control where 0% means no effect; nearly all actives have a fitted effect of over 55% in size
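HEK293 cells carry an SMN2 minigene-luciferase reporter in which exon 7 inclusion puts luciferase in frame. Cells were seeded at 2000 cells/well, attached for 10-12 hours, then exposed to compounds for 30-36 hours at 37C before ONE-Glo luminescence.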
NPC1 promoter act: activates the NPC1 promoter; Huh7 NPC1 promoter luciferase reporter, 24 h; Potency, µM (top dose mostly 9.22 µM), for inactives: at the top dose activation, hits mostly activators; 320,000 compounds, 2.4% hits; also: % of control where 0% means no effect; nearly all actives have a fitted effect of over 60% in size
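Huh7 cells stably carrying NPC1 promoter–luciferase, plated in Opti-MEM with 10% FBS for 2 h, were exposed to compound in DMSO for 24 h at 37 °C; luciferase reagent was added for 10 min and luminescence read.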
Active calls of the source: *; ? = inconclusive; . = no result given; [ ] = another dose, or the depositor's remark. Only some compounds are listed: those with a hit (about 7.5% of all), similar ones and a draw of the others. Calls follow the shape of the dose curve; as a rule, active = well fitted curve in the direction sought with a large enough effect; inconclusive = small, poorly fitted or top-dose-only effect, or another doubt; inactive = no such curve, though single readings can be large; an effect the other way counts as inactive or inconclusive. Potency is read from the fitted curve at half-maximal effect.

SMILES	KinaseGlo FLuc	FLuc modulator	ELG1 genotox	Rab9 prom act	SMN2 splice up	NPC1 promoter act
COc1cc([N+](=O)[O-])ccc1NC(=S)NNC(=O)CCC(=O)Nc1ccccc1Cl	.	?	9.2µM*	?	.	?
CCN(CC)S(=O)(=O)c1cc(-c2ccc(=O)n(C(C)C(=O)Nc3cccc(C#N)c3)n2)ccc1C (stereo unspecified)	.	-11%	.	.	.	.
CN(C)c1oc(-c2ccc(OCc3ccccc3)cc2)nc1C#N	-1%	?	16µM*	6%	?	17%
CN(CC(=O)Nc1cccc(F)c1)C(=O)CCCN1C(=O)c2cccc3cccc(c23)C1=O	.	?	1%	1%	.	7%
CCOc1ccccc1CN1CCN(Cc2csc(C(C)=O)c2)CC1CCO (stereo unspecified)	.	0%	-1%	0%	.	-7%
Cc1ccnc(NC(=O)CNC(=O)c2ccc3ccccc3c2)c1	.	?	21µM*	-2%	.	0%
CCC(=O)Nc1cccc(-c2cc3ccccc3oc2=O)c1	0%	12µM*	?	?	-37%	?
CC(C)(C)c1ccc(C(=O)NC(=S)NCc2ccco2)cc1	.	19µM*	9%	8%	.	19%
Cc1ccc(Cc2cnc(NC(=O)c3ccc4c(c3)CC(c3ccccc3)OC4=O)s2)cc1 (stereo unspecified)	.	0%	.	.	52%	.
O=S(=O)(c1ccc(Br)s1)N1CCN(c2cccc(C(F)(F)F)c2)CC1	.	1%	.	.	-26%	.
Cc1ccc(C(=O)Nc2nccs2)cc1S(=O)(=O)N1CCCCC1	7%	17µM*	-2%	3%	-32%	0%
CCCOc1ccc(N2C(=O)CC(SCCN)C2=O)cc1 (stereo unspecified)	-8%	12µM*	?	2.2µM*	13µM*	4µM*
COc1c(C(=O)NNC(=O)c2ccccc2Cl)csc1Br	.	21µM*	?	?	.	3.5µM*
CN(C(=O)CN1C(=O)/C(=C/c2ccc(F)cc2)SC1=S)C1CCS(=O)(=O)C1 (stereo unspecified)	.	?	0%[9.26 µM]	-4%	.	-2%
CCOc1cc(CNCCSc2nnnn2C)ccc1OCc1ccc(Cl)cc1Cl	.	-11%	.	.	-29%	.
O=C(CSc1nc2ccccc2[nH]1)c1ccc2c(c1)OCO2	-1%	12µM*	13µM*	1.4µM*	7%	?
O=C(COc1ccc([N+](=O)[O-])cc1)N1CCC(c2nc3ccccc3s2)CC1	.	-19%	.	.	.	.
COc1ccc(-c2nc(=S)[nH][nH]2)cc1	0%	0%	8%	10%	8%	0%
Cn1c(=Nc2ccccc2)sc2ccccc21	-1%	21µM*	?	24%	-20%	14%
O=c1c2ccccc2n2c(-c3ccccc3F)nnc2n1CCc1ccccc1	.	1%	.	.	.	.
C[C@H](CO)N1C[C@H](C)[C@@H](CN(C)S(C)(=O)=O)Oc2ccc(NS(=O)(=O)c3ccccc3)cc2C1=O	.	.	4%	.	.	.
CCCCCn1c(=O)[nH]c2cc(C(=O)N3CCN(c4cccc(Cl)c4)CC3)ccc2c1=O	.	4%	.	.	0%	.
COc1ccc(CC(=O)Nc2ccc(-c3cn4ccccc4n3)cc2)cc1	-8%	3.4µM*	?	3.2µM*	?	?
CCN1CCN(Cc2ccc(NC(=O)Nc3ccc(OC)cc3)cc2)CC1	0%	?	?	28%	19%	17%
CN(C)S(=O)(=O)c1cccc(-c2cn3cc(Cl)ccc3n2)c1	0%	?	?	21%	-5%	24%
SMILES	KinaseGlo FLuc	FLuc modulator	ELG1 genotox	Rab9 prom act	SMN2 splice up	NPC1 promoter act
O=C(/C=C/c1ccc(O)cc1)c1ccccc1	.	2.7µM*	?	?	.	3%
CCOC(=O)c1ccc2c(c1)nc(-c1ccccn1)n2CC	.	1.5µM*	?	3.5µM*	.	?
CCOC(=O)c1cc(-c2ccccc2)n(CCC(=O)NCc2ccccc2Cl)c1C	.	1%	.	.	.	.
CCN1/C(=C/C=C/c2sc3ccccc3[n+]2CC)Sc2ccccc21	.	21µM*	?	-45%	.	-40%
COc1ccc(Nc2cc(Nc3ccc(OC)cc3)ncn2)cc1	.	2%	0%	2%	.	-2%
COc1cc(/C=C(\C#N)c2nc3ccccc3o2)ccc1O	.	7.6µM*	?	20%	.	-2%
Cc1cc(C(=O)CSc2nc(N)cc(N)n2)c(C)n1-c1cccc(F)c1	-1%	24µM*	-2%	-5%	-37%	3%
CC(=O)N1CCc2cc(N=NC3=C(O)CCCC3=O)ccc21	-13%	15µM*	?	3.5µM*	171%	?
O=C(CN1CCN(C(=O)c2ccc(-c3nc4ccccc4s3)o2)CC1)Nc1ccccc1Cl	.	?	-7%	14%	.	17%
Cc1ccc(-c2nc3ccccn3c2C=O)cc1	-29%	21µM*	?	3.5µM*	.	?
O=c1c(Cl)c(NCCCO)cnn1-c1nc2ccccc2[nH]1	11µM*	12µM*	16µM*	?	?	?
CCOc1ccccc1Oc1ncnc2c1oc1ccccc12	.	6%	.	.	.	.
CCc1nnc(NS(=O)(=O)c2ccc(N=Cc3c(C)[nH]n(-c4ccc(Cl)cc4)c3=O)cc2)s1	-8%	-20%	4%	3%	-9%[1.84 µM]	1%
CSc1cccc(NC(C)=O)c1	-7%	-15%	0%	-1%	5%	2%
Cc1ccc(OC(=O)COc2ccccc2C)c(-n2nc3ccccc3n2)c1	-11%	4.8µM*	?	?	11µM*	?
O=C(NCC1CCOCC1)c1cc(COc2cccc(C(F)(F)F)c2)on1	.	0%	-9%	1%	.	-1%
Cc1ccccc1-c1nnc(SCC(=O)Nc2cccnc2Cl)o1	.	.	2.1µM*	.	.	.
COc1ccc(CC(=O)Nc2ccc(N3CCOCC3)cc2)cc1OC	.	6%	-9%	-5%	.	-2%
Cc1noc(Cn2c(=O)c3cc4c(cc3n(CC(=O)Nc3cccc(Cl)c3)c2=O)OCO4)n1	.	-10%	.	.	.	.
CCOCCCNC(=O)C(c1ccc(Cl)cc1)N(Cc1ccc2c(c1)OCO2)C(=O)c1ccccc1O (stereo unspecified)	.	?	.	.	6%	.
Cc1ccc(-n2nc3c(=O)n(CCCC(=O)NCC(C)c4ccccc4)nc(C)c3c2C)cc1 (stereo unspecified)	.	?	-8%	-14%	.	-3%
Cc1ccc(CSc2nc3cccnc3n2Cc2ccc(C(=O)NC3CCCCC3)cc2)cc1	.	0.34µM*	.	.	.	.
CC(=O)Nc1ccc(NC(=O)C2CCN(S(=O)(=O)c3ccc4c(c3)CCCC(=O)N4)CC2)cc1	.	-1%	.	.	.	.
O=C(O)c1cccc(-n2cccc2/C=C2/NC(=O)N(c3ccc(Cl)cc3)C2=O)c1	1%	27µM*	2%	-2%	18%	3%
C/C=C/c1ccc(OCC(=O)OCc2csc(Nc3ccc(C)cc3)n2)c(OC)c1	6%	12µM*	13%	?	11µM*	?
Cc1cccc(C)c1OCC(=O)Nc1ncn[nH]1	1%	-1%	-5%	1%	-9%	-3%
Cc1cc(C)c(C#N)c(Oc2ccccc2Br)n1	-1%	0%	6%	-5%	5%	-3%
